The results in this text go back to PubChem BioAssay (NCI).

Several values for one entry are separate records, joined by “and”; a condition that tells them apart may be missing. Identical values can stand only once. The panel holds about 83,000 compounds, 20% with a hit somewhere; the sample as a whole holds those more often.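 Single-dose data. Exposure time 48 hours. Values below 10 considered active.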 Values without a mark were called inactive. Activity calls are given as the source filed them.

This assay concerns MDA-MB-468 breast. Put plainly: NCI-60 one-dose screen, 48 h (100 = growth as untreated, 0 = no growth, -100 = all killed). Conditions: 10 µM unless noted.
For the compound `COc1cc(C(=O)/C=C/c2c(Cl)nc3sccn23)cc(OC)c1OC`, the growth was 60.1%.

Turning to `c1ccc2cc3nc4cc5ccccc5cc4nc3cc2c1`, the growth is 117%.

With `CN(C)CCOC1(Cc2ccc(Cl)cc2Cl)CCC(C(C)(C)C)CC1` (configuration not stated), the growth is -77.6% (active) and -87.3% (active).

Consider `ClCC(Cl)C1CCC(Cl)C(Cl)C1` (configuration not stated), for which the growth was 114%.

In the case of `CC(=O)Nc1cccc(-c2ccc3c(c2)NC(=O)/C3=C\c2ccc[nH]2)c1`, the growth is 21.1%.

For `Cc1ccc(/C=C(/C#N)n2nnc3cccc(F)c32)cc1`, the growth was -16.1% (active).

Turning to `O=C(CCSc1nnc2n(Cc3ccccc3)c(=O)c3c4c(sc3n12)CCCC4)N1CCN(c2ccccc2)CC1`, the growth is 101%.

Take `Oc1ccc(-c2nn(-c3ccccc3)cc2-c2nc3ccccc3s2)cc1`: the growth is 90.1%.

Regarding `COc1cc(Cn2ccc3c2-c2oncc2CC3)cc(OC)c1`, the growth was 10.9%.

Take `CCCCCCNC(=O)Oc1ccc(/C(=C(/C)c2ccc(Cl)cc2)c2ccc(OCCN3CCCC3)cc2)cc1`: the growth is 62.6%.

On to `O=C(O)c1ccccc1Nc1cccc(S(F)(F)(F)(F)F)c1`, for which the growth was 111%.

For the compound `Cc1cc(-c2ccccc2)c(C)n1Cc1ccc(Cl)cc1`, the growth is 27.7%.

Consider `CC1=NCC2NC(=O)NC(C)=C12` (configuration not stated), for which the growth is 92.3%.

As to `CCC(c1ccc(OC)cc1)C(CC)c1ccc(O)c(CN2CCN(C)CC2)c1` (configuration not stated), the growth is 30%.

Turning to `O=C(Nc1ccc(Cl)c(C(F)(F)F)c1)Nc1ccc(-c2cccnc2)cc1N1CCC(CO)CC1`, the growth was 12.6%.

As to `Cc1ccccc1OC(=O)c1cccc(Cl)c1`, the growth was 107%.

As for `CCCCCCOc1ccc(C(=N)N(CCCC)CCCC)c2ccccc12`, the growth is -82.3% (active).

On to `O=C(N/N=C/c1ccccc1O)C(=O)Nc1ccc(F)cc1`, for which the growth was 33%.

As to `CCc1c(C)c2ccc(O)c(-c3cc(-c4ccccc4)c(C#N)c(=O)[nH]3)c2oc1=O`, the growth is 102%.

Take `O=c1nc(-c2ccccc2)c2cc(-c3ccc(N4CCOCC4)cc3)ccc2[nH]1`: the growth was 77.4%.

Turning to `CCN1CCN(Cc2ccc(-c3cc4c(N[C@H](C)c5ccccc5)ncnc4[nH]3)cc2)CC1`, the growth was -38.9% (active).

Consider `COc1cc(OC)c2sc(-c3ccc(-n4cncc4-c4ccc(OC)c(N)c4)cc3)nc2c1`, for which the growth is 80.6%.

With `NC(=O)c1c(NC(=O)c2ccc3c(c2)OCO3)sc2c1CCC(=O)C2`, the growth is -35.3% (active).

`CC(C)[C@@H]1CC[C@]2(C(=O)NCCCCN=C(N)N)CC[C@]3(C)[C@H](CC[C@@H]4[C@@]5(C)CCC(=O)C(C)(C)[C@@H]5CC[C@]43C)[C@@H]12`: the growth was 10.6%.

As to `CCCCCC(=O)OCC(=O)O[C@@H]1C[C@]2(C(C)C)O[C@@]1(C)[C@@H]1CC[C@@H](C)[C@H]1[C@@H]2OC(=O)/C=C/c1ccccc1`, the growth was 70%.

For the compound `CCOc1ccccc1/C=N/N1CCCCCC1`, the growth was 108%.

Take `COc1cccc(-c2nc3sccn3c2-c2ccnc(NCCCNS(=O)(=O)c3cccc(Cl)c3)c2)c1`: the growth was 24.6%.
